Compound activity (PubChem)
PLK1 PBD inh: PLK1 (human) polo-box domain binding inhibition; P53350; Plk1 PBD binding of FITC phosphopeptide, fluorescence polarization; Potency, µM, for inactives: max response, negative = inhibition, hits mostly inhibitors; 2.8% of 360,000 active; note: series mostly up to about 57 µM; nearly all actives have a fitted effect of over 65% in size
VDR inh: inhibitors of human vitamin D receptor | VDR-SRC2-3 peptide fluorescence polarization, 2 h | Potency, µM, inactives show max response, negative = inhibition, actives largely listed as inhibitors | 0.93% of 400,000 active | AID 504847
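VDR–SRC2-3 interaction, FP format. Cmpds 23 nl via pintool, brief spin, 2 h ambient incubation.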
TDP1 block: TDP1 (human) enzyme inhibition; Q9NUW8; recombinant TDP1, AlphaScreen DNA substrate cleavage; Potency, µM (doses to about 130 µM), for the others: at the highest dose activity change, negative = inhibition, most hits filed as inhibitors; 0.28% of 350,000 active; note: nearly all actives have a fitted effect of over 40% in size
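Recombinant E. coli-expressed Tdp1 (1 nM) preincubated with compound 15 min at RT, then 5'-biotin/3'-phosphotyrosine-FITC DNA substrate (15 nM) added for 5 min. AlphaScreen beads (10 ug/ml) added, 10 min RT; tyrosine-FITC cleavage read as signal loss.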
TDP1 cell CPT: DT40-hTDP1 cell growth loss with CPT; Potency, µM (series often up to 46.2 µM), inactives show at the highest dose activity change, negative = growth inhibition, usual class: inhibitors; chicken DT40 Tdp1-/-;hTDP1 cells + 20 nM CPT, ATP luminescence, 48 h; 12% of 420,000 active; AID 686979; note: nearly all actives have a fitted effect of over 55% in size
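Chicken DT40 Tdp1-/- cells stably complemented with human TDP1 were seeded at 400 cells/well in medium containing 20 nM camptothecin, exposed to pin-transferred compounds, and grown at 37 °C for at least 48 hr. Viability was read as ATP luminescence.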
GCN5L2 inh: inhibitors of human GCN5L2 histone acetyltransferase | GCN5L2 HAT assay, ThioGlo1 CoA-SH fluorescence | Potency, µM (titrated, usually from 58.9 µM), for inactives: at the top dose activity change, negative = inhibition, hits mostly inhibitors | 0.21% of 390,000 active
Target sequence (Q92830 whole entry, looked up): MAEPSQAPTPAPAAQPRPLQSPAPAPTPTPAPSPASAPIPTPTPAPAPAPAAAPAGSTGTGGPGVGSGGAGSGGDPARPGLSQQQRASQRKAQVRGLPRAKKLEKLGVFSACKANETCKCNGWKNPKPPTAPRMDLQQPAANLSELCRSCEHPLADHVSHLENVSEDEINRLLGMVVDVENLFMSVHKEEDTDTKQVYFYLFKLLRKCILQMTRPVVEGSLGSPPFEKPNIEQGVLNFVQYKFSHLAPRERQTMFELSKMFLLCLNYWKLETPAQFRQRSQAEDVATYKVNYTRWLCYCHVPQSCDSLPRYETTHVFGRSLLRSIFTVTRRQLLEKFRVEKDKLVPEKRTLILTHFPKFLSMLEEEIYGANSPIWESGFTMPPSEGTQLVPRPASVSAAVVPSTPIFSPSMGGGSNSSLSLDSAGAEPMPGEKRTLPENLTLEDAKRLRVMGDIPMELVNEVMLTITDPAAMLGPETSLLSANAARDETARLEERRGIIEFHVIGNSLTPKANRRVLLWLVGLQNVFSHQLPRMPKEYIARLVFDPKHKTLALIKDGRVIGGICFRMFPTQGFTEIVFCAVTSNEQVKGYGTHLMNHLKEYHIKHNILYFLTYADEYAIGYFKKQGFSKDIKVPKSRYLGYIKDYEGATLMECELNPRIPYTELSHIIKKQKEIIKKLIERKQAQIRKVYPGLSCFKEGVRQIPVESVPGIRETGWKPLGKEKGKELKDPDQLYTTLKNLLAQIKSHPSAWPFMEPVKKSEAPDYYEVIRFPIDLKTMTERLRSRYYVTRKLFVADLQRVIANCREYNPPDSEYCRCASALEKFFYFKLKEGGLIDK
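ThioGlo1-coupled HAT assay: 20nM GCN5L2, 70uM acetyl-CoA, 75uM H3(1-25) peptide, pH 7.5. Fluorescence read at 340/540nm at start and after 20 min at room temperature.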
DT40 TDP1 no CPT: qHTS for Inhibitors of human tyrosyl-DNA phosphodiesterase 1 (TDP1): qHTS in cells in absence of CPT. DT40 Tdp1-/- hTDP1 cells, no CPT, ATP luminescence, 48 h. Potency, µM (titrated, usually from 46.2 µM), inactives show top-dose activity change, negative = growth inhibition, most hits filed as inhibitors. 15% of 420,000 active. AID 686978, 2013; note: nearly all actives have a fitted effect of over 55% in size
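Chicken DT40 Tdp1-/- cells complemented with human TDP1, screened without camptothecin (DMSO vehicle only), 400 cells/well. Compounds pin-transferred, cells incubated at 37 °C for at least 48 hr. Growth read as ATP-dependent luminescence (CellTiter-Glo, 30 min at RT).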
Active calls of the source: *. An excerpt weighted towards active compounds, which were near 18% of everything screened. Calls come from the whole dose curve; as a rule, active = well fitted curve in the direction sought with a large enough effect; inconclusive = small, poorly fitted or top-dose-only effect, or another doubt; inactive = no such curve, though single readings can be large; an effect the other way counts as inactive or inconclusive. % is set by controls: 0 for no effect and ±100 for the full control effect; potency is the fitted concentration of half-maximal effect.

Results for O=S1(=O)N[C@@H](Cc2ccccc2)COc2cccc(N3CCN(Cc4ccccc4F)CC3)c21 ?
PLK1 PBD inh: -3%; TDP1 cell CPT: inconclusive; DT40 TDP1 no CPT: 18µM*

How did CCN(C(=O)c1cccn(Cc2cccc(Cl)c2)c1=O)c1ccccc1 do in these assays?
VDR inh: 5%; TDP1 block: -1%; TDP1 cell CPT: inconclusive; GCN5L2 inh: -4%; DT40 TDP1 no CPT: inconclusive

What do the screens show for `CCc1ccc(CN(Cc2ccco2)C(=O)c2cc(-c3ccc(C)c(F)c3)on2)cc1`?
VDR inh: 10%; TDP1 block: 6%; TDP1 cell CPT: inconclusive; GCN5L2 inh: -3%; DT40 TDP1 no CPT: inconclusive

Results for CCC1CN(C(=O)Nc2cc(Cl)c(OC)cc2OC)c2ccccc2O1 (configuration not stated) ?
VDR inh: 6%; TDP1 block: 0%; TDP1 cell CPT: 12%; GCN5L2 inh: -10%; DT40 TDP1 no CPT: -2%

What do the screens show for `COc1ccccc1C(c1c(O)cc(C)n(Cc2ccco2)c1=O)N1CCCCC1` (configuration not stated)?
VDR inh: -3%; TDP1 block: 3%; TDP1 cell CPT: -21%; GCN5L2 inh: -6%; DT40 TDP1 no CPT: 3%

Results for COc1ccc(S(=O)(=O)N2CCOCC2)cc1NC(=O)CC(C)c1ccccc1 (configuration not stated) ?
PLK1 PBD inh: -16%; VDR inh: -14%; TDP1 block: 1%; TDP1 cell CPT: -25%; GCN5L2 inh: 0%; DT40 TDP1 no CPT: 21µM*

Results for COc1ccc(N=C2NC(=O)/C(=C\C=C\c3ccccc3)S2)cc1 ?
PLK1 PBD inh: -8%; VDR inh: -4%; TDP1 block: 0%; TDP1 cell CPT: inconclusive; GCN5L2 inh: 3%; DT40 TDP1 no CPT: inconclusive

What do the screens show for `Cc1c(OCC(=O)NC2CC(C)(C)NC(C)(C)C2)ccc2c1oc(=O)c1ccccc12`?
PLK1 PBD inh: -4%; VDR inh: -16%; TDP1 block: 0%; TDP1 cell CPT: inconclusive; GCN5L2 inh: -6%; DT40 TDP1 no CPT: 12µM*

What do the screens show for `COc1cccc(OC)c1C(=O)OCC(=O)NCC1CCCCC1`?
PLK1 PBD inh: 3%; TDP1 cell CPT: inconclusive; DT40 TDP1 no CPT: inconclusive

What do the screens show for `OC(COCC1COc2ccccc2O1)CN1CCCCC1` (configuration not stated)?
PLK1 PBD inh: 30µM*; VDR inh: -9%; TDP1 block: 1%; TDP1 cell CPT: -16%; GCN5L2 inh: 2%; DT40 TDP1 no CPT: -1%

How did Cc1ccc(Sc2c(C)nn(-c3ccccc3)c2OC(=O)CC(C)C)cc1 do in these assays?
VDR inh: 79µM*; TDP1 block: 6%; TDP1 cell CPT: -6%; GCN5L2 inh: 1%; DT40 TDP1 no CPT: -27%

Results for COc1ccc(C(=O)N/N=C(/C)c2cccc(NC(=O)c3ccccc3F)c2)cc1 ?
PLK1 PBD inh: 3%; VDR inh: -5%; TDP1 block: 2%; TDP1 cell CPT: inconclusive; GCN5L2 inh: -4%; DT40 TDP1 no CPT: inconclusive

What do the screens show for `CCC(C)NC(=O)CSc1nc2cc3c(cc2c(=O)n1CCCC(=O)NCc1ccc2c(c1)OCO2)OCO3` (configuration not stated)?
VDR inh: 9%; TDP1 block: 2%; TDP1 cell CPT: -11%; GCN5L2 inh: -1%; DT40 TDP1 no CPT: 2%

Results for CCCCNC(=O)c1nc(-c2cccnc2OC)oc1-c1ccc(Cl)cc1 ?
PLK1 PBD inh: -10%; TDP1 cell CPT: 16µM*; DT40 TDP1 no CPT: 23µM*

What do the screens show for `Cc1ccnc(NC(=O)CCN2C(=O)c3ccccc3S2(=O)=O)n1`?
PLK1 PBD inh: -9%; VDR inh: -20%; TDP1 cell CPT: -2%; GCN5L2 inh: -2%; DT40 TDP1 no CPT: -16%

How did Cc1cc(C)nc(NC(=O)c2c(-c3ccccc3Cl)noc2C)c1 do in these assays?
PLK1 PBD inh: -9%; VDR inh: 13%; TDP1 block: 1%; TDP1 cell CPT: inconclusive; GCN5L2 inh: 3%; DT40 TDP1 no CPT: 21µM*

How did COc1cccc(CNC(=O)c2ccc3nc(-c4ccc(F)cc4)c(-c4ccc(F)cc4)nc3c2)c1 do in these assays?
VDR inh: -7%; TDP1 block: 8%; TDP1 cell CPT: 21µM*; GCN5L2 inh: -4%; DT40 TDP1 no CPT: 13µM*

How did Cc1ccc(S(=O)(=O)N2[C@@H](CO)CO[C@H]2CC(=O)c2cccs2)cc1 do in these assays?
PLK1 PBD inh: -16%; TDP1 cell CPT: inconclusive; DT40 TDP1 no CPT: inconclusive

How did Cc1ccc(-n2ncc(C(=O)NCCc3c[nH]c4ccccc34)c2C2CCN(C(=O)OC(C)(C)C)CC2)cc1C do in these assays?
VDR inh: -14%; TDP1 block: 8%; TDP1 cell CPT: 16µM*; GCN5L2 inh: -17%; DT40 TDP1 no CPT: inconclusive

What do the screens show for `O=[N+]([O-])c1cccc(Cl)c1NCCNc1ncc(C(F)(F)F)cc1Cl`?
PLK1 PBD inh: inconclusive; VDR inh: -9%; TDP1 block: 7%; TDP1 cell CPT: inconclusive; GCN5L2 inh: -25%; DT40 TDP1 no CPT: inconclusive

What do the screens show for `O=C(NCc1ccccc1Cl)c1ccc2sc([C@H]3C[C@H](O)[C@@H](CO)O3)nc2c1`?
PLK1 PBD inh: -8%; TDP1 cell CPT: inconclusive; DT40 TDP1 no CPT: inconclusive

Results for CSc1ccc(OC2CCCCC2NS(=O)(=O)c2ccc(Cl)cc2)cc1 (configuration not stated) ?
PLK1 PBD inh: -7%; VDR inh: -5%; TDP1 block: -2%; TDP1 cell CPT: 26µM*; GCN5L2 inh: -10%; DT40 TDP1 no CPT: inconclusive

How did CCCCc1c(C)nn(-c2nnc3c4ccccc4n(C)c3n2)c1C do in these assays?
PLK1 PBD inh: -3%; VDR inh: -13%; TDP1 block: 2%; TDP1 cell CPT: 23µM*; GCN5L2 inh: -3%; DT40 TDP1 no CPT: 23µM*

Results for CCCCCCCCN1[C@@H](CC(=O)OCC)c2cc(C(F)(F)F)ccc2S1(=O)=O ?
PLK1 PBD inh: 6%; VDR inh: 34%; TDP1 cell CPT: inconclusive; DT40 TDP1 no CPT: 16µM*

Results for O=C(O)CSCC(=O)Nc1ccc(Br)c(C(F)(F)F)c1 ?
PLK1 PBD inh: -12%; VDR inh: -4%; TDP1 block: -1%; TDP1 cell CPT: -2%; GCN5L2 inh: -1%; DT40 TDP1 no CPT: -18%
